Reference: PubChem BioAssay (Tox21)
Where “and” joins values, the source holds several entries; their conditions need not be identical. Equal entries are not always repeated. Results filed as inconclusive are left out. Calls of active or inactive are those of the source. Unless noted, calls come from the whole dose curve.

Assays:
[1] = Nuclear factor erythroid 2-related factor 2/antioxidant responsive element (Nrf2/ARE) small molecule agonists: qHTS cell viability counter screen in human keratinocytes (AID 1919968; active = well fitted curve in the direction sought with a large enough effect in the repeat runs; an effect the other way counts as inactive or inconclusive; note: nearly all actives have a fitted effect of over 55% in size)
Procedure, shortened: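 Viability counter-screen: KeratinoSens reporter cells, DMSO-delivered compounds, 23 h at 37 C, CellTiter-Fluor fluorescence.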

[2] = Nuclear factor erythroid 2-related factor 2/antioxidant responsive element (Nrf2/ARE) small molecule agonists: luciferase reporter gene qHTS assay in human keratinocytes (AID 1919969); note: nearly all actives have a fitted effect of over 35% in size; note: potency is the fitted concentration of half-maximal effect
[3] = biological target: Gonadotropin-releasing hormone receptor (Homo sapiens) (UniProt P30968); experiment: Human gonadotropin-releasing hormone receptor (GnRHR) small molecule agonists, calcium flux assay in GnRHR-HEK293 cells (AID 1920063); note: nearly all actives have a fitted effect of over 35% in size
Procedure, shortened: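 Tox21-format agonist screen using human GnRHR-expressing HEK293 cells and a fluorescent calcium dye; kinetic 3-min fluorescence reading after compound addition, 15-point concentration series run in triplicate.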

[4] = biological target: KiSS-1 receptor (Homo sapiens) (UniProt Q969F8); experiment: Human kisspeptin (KISS1R) small molecule agonists, calcium flux assay in KISS1R-HEK293 cells (AID 1920064; active = well fitted curve in the direction sought with a large enough effect in the repeat runs; an effect the other way counts as inactive or inconclusive)
Procedure, shortened: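 Intracellular calcium mobilization in KISS1R-HEK293 cells was recorded by fluorescence (Ex/Em 480/540) for 3 min following compound addition to cells pre-loaded 1 h with calcium dye.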

[5] = p53 small molecule agonists, cell-based qHTS assay with rat liver microsomes (AID 1963578)
Procedure, shortened: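 Quantitative HTS of the Tox21 10K library: p53RE-bla cells, rat liver microsomes plus NADPH at 0.5 mg/mL final each, 16 h at 37 C, beta-lactamase fluorescence detection.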

[6] = p53 small molecule agonists, cell-based qHTS assay with human liver microsomes: qHTS cell viability counter screen (AID 1963579); note: nearly all actives have a fitted effect of over 45% in size
Procedure, shortened: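 Viability of p53RE-bla cells is measured as CellTiter-Glo luminescence following a 16 h, 37 C incubation with compound, liver microsomes from human donors and NADPH.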

[7] = p53 small molecule agonists, cell-based qHTS assay with rat liver microsomes: qHTS cell viability counter screen (AID 1963580); note: nearly all actives have a fitted effect of over 45% in size
Procedure, shortened: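 HCT-116 p53RE-bla, 4,000 cells/well, 5 h pre-incubation; cpd + rat liver microsomes 0.5 mg/mL + NADPH 0.5 mg/mL (final); 16 h, 37 C; CellTiter-Glo, 30 min RT; luminescence.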

[8] = p53 small molecule agonists, cell-based qHTS assay: qHTS cell viability counter screen (AID 1963581); note: nearly all actives have a fitted effect of over 45% in size
Procedure, shortened: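 Compounds are pinned onto HCT-116 p53RE-bla cells and left 16 h at 37 C. Following the reporter FRET read, ATP is quantified by CellTiter-Glo luminescence after 30 min at room temperature.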

[9] = p53 small molecule agonists, cell-based qHTS assay (AID 1963582; active = well fitted activation curve with a large enough effect in the signal ratio in the repeat runs, not every such curve was filed as active; the % refers to the signal ratio)
Procedure, shortened: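 Agonist activity was scored from beta-lactamase FRET fluorescence in p53RE-bla cells treated 16 h at 37 C with compounds in DMSO, substrate incubation being 2 h at room temperature.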

[10] = biological target: 5-hydroxytryptamine receptor 2A (Homo sapiens) (UniProt P28223); experiment: 5-hydroxytryptamine receptor 2A (HTR2A) small molecule antagonists, cell-based qHTS assay (AID 1963586); note: nearly all actives have a fitted effect of over 45% in size
Procedure, shortened: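 Antagonist-mode intracellular calcium assay: DOI (4 nM) added after 5 min compound pre-incubation at room temperature to dye-loaded HTR2A-CHO cells. Fluorescence followed for 3 min, sampled every second.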

[11] = biological target: 5-hydroxytryptamine receptor 2A (Homo sapiens) (UniProt P28223); experiment: 5-hydroxytryptamine receptor 2A (HTR2A) small molecule agonists, cell-based qHTS assay (AID 1963587); note: nearly all actives have a fitted effect of over 30% in size; note: potency is the fitted concentration of half-maximal effect
Procedure, shortened: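 Kinetic calcium-flux fluorescence (2 min, 1 sec intervals) after compound addition in agonist mode. HTR2A-CHO cells were cultured 18 h, then dye-loaded 1 h at 37 C.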

[12] = biological target: Muscarinic acetylcholine receptor M1 (Homo sapiens) (UniProt P11229); experiment: Cholinergic receptor muscarinic 1 (CHRM1) small molecule antagonists, cell-based qHTS assay (AID 1963588); note: nearly all actives have a fitted effect of over 40% in size; note: potency is the fitted concentration of half-maximal effect
Procedure, shortened: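 CHRM1-CHO calcium-flux assay, antagonist mode. Cells were seeded 18 h, dye-loaded 1 h at 37 C and given compound for 5 min at RT, then acetylcholine was added at 50nM. FDSS fluorescence was read 3 min; 15 concentrations, three runs.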

[13] = biological target: Muscarinic acetylcholine receptor M1 (Homo sapiens) (UniProt P11229); experiment: Cholinergic receptor muscarinic 1 (CHRM1) small molecule agonists, cell-based qHTS assay (AID 1963589); note: nearly all actives have a fitted effect of over 35% in size
Procedure, shortened: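 Stable CHRM1-CHO cells (human receptor) were incubated 18 h, dye-loaded for 1 h at 37 C and exposed to test compounds for agonist activity, with calcium-dependent fluorescence followed kinetically.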

[14] = cAMP Responsive Elements (CRE) small molecule agonists, cell-based qHTS assay (AID 1963590); note: potency is the fitted concentration of half-maximal effect
Procedure, shortened: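 FRET-based beta-lactamase readout (LiveBLAzer B/G, 2 h RT) quantified CRE activation in HEK 293T CRE-bla cells after 3 h treatment with DMSO-dissolved compounds.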

[15] = cAMP Responsive Elements (CRE) small molecule antagonists, cell-based qHTS assay (AID 1963591; active = well fitted inhibition curve with a large enough effect in the signal ratio in the repeat runs, not every such curve was filed as active; the % refers to the signal ratio)
Procedure, shortened: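 qHTS in CRE-bla HEK 293T cells: compound in DMSO, then 0.25 uM NKH477 (final), 3 h at 37 °C/5% CO2; beta-lactamase FRET read-out after 2 h substrate incubation.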

[16] = biological target: Beta-2 adrenergic receptor (Homo sapiens) (UniProt P07550); experiment: Adrenergic beta2 receptor (ADRB2) small molecule antagonists, cell-based qHTS assay (AID 1963592); note: series mostly up to about 92 µM; nearly all actives have a fitted effect of over 50% in size
Procedure, shortened: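 Cells (CHO, stable ADRB2 overexpression) incubated 18-20hr at 37C; compounds added from DMSO; agonist mix (1nM isoproterenol, 100uM IBMX, 25uM Ro-20-1724) added; 0.5hr RT; d2-cAMP and anti-cAMP-cryptate added; 1hr RT; 665/615 nm read.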

[17] = biological target: Beta-2 adrenergic receptor (Homo sapiens) (UniProt P07550); experiment: Adrenergic beta2 receptor (ADRB2) small molecule agonists, cell-based qHTS assay (AID 1963593);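 note: CHO cells stably overexpressing human ADRB2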
Procedure, shortened: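 CHO cells stably over-expressing ADRB2 were plated overnight at 37C, then dosed with compounds plus a stimulation mix containing 100uM IBMX and 25uM Ro-20-1724 for 0.5hr at room temperature. cAMP was measured by HTRF competition, 1hr.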

[18] = biological target: D(2) dopamine receptor (Homo sapiens) (UniProt P14416); experiment: Dopamine D2 receptor (DRD2) small molecule antagonists, cell-based qHTS assay (AID 1963595; active = well fitted inhibition curve with a large enough effect in the signal ratio in the repeat runs, with a control signal flat; the % refers to the signal ratio)
Procedure, shortened: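 HEK293 cells stably expressing DRD2, preincubated with 0.1 mM Ro20-1724 and compounds 10 min, were stimulated with 200 nM NKH477 plus 12 nM quinpirole for 30 min at room temperature; cAMP measured by HTRF (665/620 nm).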

[19] = G protein-coupled receptor (GPCR) small molecule agonists, calcium flux assay: HEK293 wild type cell line counter screen (AID 1920065)
Procedure, shortened: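 In this agonist-mode screen, ATP is the positive control and DMSO the vehicle. Cells grow 18 h before a 1 h dye incubation at 37 C; signal is taken at Ex/Em 480/540 over 3 min.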

[20] = biological target: D(2) dopamine receptor (Homo sapiens) (UniProt P14416); experiment: Dopamine D2 receptor (DRD2) small molecule agonists, cell-based qHTS assay (AID 1963594); note: nearly all actives have a fitted effect of over 35% in size
Procedure, shortened: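 cAMP accumulation in DRD2-HEK293 cells measured by HTRF after 1 h detection; compounds added 10 min before NKH477 (200nM […]) forskolin-analogue stimulation, 30 min at room temperature, with Ro20-1724 present at 0.1 mM final.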

Measured: Potency

Chain of KiSS-1 receptor (Homo sapiens) (Q969F8 whole entry, looked up): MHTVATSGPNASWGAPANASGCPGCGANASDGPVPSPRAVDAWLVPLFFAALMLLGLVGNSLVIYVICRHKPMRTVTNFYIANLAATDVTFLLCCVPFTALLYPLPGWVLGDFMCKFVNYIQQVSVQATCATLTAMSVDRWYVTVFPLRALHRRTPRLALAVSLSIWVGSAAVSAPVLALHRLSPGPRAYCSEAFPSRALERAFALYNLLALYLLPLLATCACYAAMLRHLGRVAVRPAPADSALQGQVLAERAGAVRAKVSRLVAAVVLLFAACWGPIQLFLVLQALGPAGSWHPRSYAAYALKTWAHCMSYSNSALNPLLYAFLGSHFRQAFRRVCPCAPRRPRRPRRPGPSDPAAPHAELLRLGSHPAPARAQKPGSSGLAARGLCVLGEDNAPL
Chain of Muscarinic acetylcholine receptor M1 (Homo sapiens) (P11229 whole entry, looked up): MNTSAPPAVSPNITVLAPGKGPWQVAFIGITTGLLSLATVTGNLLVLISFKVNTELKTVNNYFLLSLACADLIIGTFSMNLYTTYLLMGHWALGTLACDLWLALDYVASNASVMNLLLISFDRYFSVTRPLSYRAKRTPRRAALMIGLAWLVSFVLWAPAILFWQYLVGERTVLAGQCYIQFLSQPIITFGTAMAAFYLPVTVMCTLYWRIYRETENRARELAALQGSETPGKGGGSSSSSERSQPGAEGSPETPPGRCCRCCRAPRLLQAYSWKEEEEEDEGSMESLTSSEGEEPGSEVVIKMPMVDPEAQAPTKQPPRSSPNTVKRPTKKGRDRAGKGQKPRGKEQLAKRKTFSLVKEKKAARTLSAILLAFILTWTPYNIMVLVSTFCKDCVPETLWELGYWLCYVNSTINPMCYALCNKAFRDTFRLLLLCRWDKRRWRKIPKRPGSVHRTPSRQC
Chain of Gonadotropin-releasing hormone receptor (Homo sapiens) (P30968 whole entry, looked up): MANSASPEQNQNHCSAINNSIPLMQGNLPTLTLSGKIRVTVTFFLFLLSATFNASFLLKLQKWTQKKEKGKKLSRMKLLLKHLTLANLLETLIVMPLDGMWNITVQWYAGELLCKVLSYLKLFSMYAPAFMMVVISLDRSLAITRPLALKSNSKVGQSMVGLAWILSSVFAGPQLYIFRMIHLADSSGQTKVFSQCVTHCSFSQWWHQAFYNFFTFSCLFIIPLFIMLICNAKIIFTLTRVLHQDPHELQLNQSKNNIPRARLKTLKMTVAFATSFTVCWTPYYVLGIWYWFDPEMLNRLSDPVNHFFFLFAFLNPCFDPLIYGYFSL
Chain of Beta-2 adrenergic receptor (Homo sapiens) (P07550 whole entry, looked up): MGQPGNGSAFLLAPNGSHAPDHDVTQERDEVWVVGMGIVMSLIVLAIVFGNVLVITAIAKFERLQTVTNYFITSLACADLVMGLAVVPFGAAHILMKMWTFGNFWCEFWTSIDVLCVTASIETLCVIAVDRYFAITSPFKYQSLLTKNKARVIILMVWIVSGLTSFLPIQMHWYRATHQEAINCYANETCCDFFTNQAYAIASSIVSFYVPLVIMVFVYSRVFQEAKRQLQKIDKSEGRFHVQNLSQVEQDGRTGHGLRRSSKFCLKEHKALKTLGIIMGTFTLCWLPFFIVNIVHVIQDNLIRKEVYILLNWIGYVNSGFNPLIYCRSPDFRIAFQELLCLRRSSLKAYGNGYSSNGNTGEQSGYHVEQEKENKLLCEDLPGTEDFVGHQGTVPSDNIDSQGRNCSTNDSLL
Chain of D(2) dopamine receptor (Homo sapiens) (P14416 whole entry, looked up): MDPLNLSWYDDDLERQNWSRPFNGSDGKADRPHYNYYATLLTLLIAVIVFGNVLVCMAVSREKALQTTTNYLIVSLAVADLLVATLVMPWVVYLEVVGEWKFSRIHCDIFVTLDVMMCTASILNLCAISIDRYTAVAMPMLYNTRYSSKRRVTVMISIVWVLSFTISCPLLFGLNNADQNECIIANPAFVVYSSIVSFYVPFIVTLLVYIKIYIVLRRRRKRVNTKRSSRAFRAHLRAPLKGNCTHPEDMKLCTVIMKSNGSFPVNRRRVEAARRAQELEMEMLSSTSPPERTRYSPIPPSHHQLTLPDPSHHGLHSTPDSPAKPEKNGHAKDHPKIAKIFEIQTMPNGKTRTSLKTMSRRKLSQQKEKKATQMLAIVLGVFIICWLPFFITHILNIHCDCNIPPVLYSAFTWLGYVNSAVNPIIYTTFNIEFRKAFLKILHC
Chain of 5-hydroxytryptamine receptor 2A (Homo sapiens) (P28223 whole entry, looked up): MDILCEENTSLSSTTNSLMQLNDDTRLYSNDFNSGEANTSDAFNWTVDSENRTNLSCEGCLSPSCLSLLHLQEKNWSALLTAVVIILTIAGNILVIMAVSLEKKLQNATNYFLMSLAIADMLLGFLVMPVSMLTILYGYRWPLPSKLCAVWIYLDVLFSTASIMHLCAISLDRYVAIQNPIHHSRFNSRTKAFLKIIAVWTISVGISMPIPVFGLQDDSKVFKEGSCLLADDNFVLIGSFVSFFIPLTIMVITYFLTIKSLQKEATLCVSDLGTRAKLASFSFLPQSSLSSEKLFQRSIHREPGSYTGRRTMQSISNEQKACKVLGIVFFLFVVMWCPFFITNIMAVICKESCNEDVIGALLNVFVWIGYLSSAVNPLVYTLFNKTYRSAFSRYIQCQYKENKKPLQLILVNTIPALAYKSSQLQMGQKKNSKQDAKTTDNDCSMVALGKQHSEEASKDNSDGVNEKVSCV

CCCCOP(=O)(CCCC)OCCCC
active: [11] 19.5 µM
not listed: [19] | [20]
inactive: all other assays above

ClC(Cl)=C(Cl)C(Cl)=C(Cl)Cl
not listed: [5] | [6] | [9]
inactive: all other assays above

CCCN(CCOc1c(Cl)cc(Cl)cc1Cl)C(=O)n1ccnc1
active: [14] 27.9 µM and 48.6 µM
not listed: [5] | [6] | [17]
inactive: all other assays above

O=C(O)CCl
not listed: [5] | [6] | [9]
inactive: all other assays above

C#CCN(C)[C@H](C)Cc1ccccc1
not listed: [5] | [6] | [9] | [10] | [11] | [12] | [13] | [20]
inactive: all other assays above

Nc1c(Cl)cc([N+](=O)[O-])cc1Cl
not listed: [5] | [6] | [9]
inactive: all other assays above

CC1(C)C(C=C(Cl)Cl)C1C(=O)OC(C#N)c1ccc(F)c(Oc2ccccc2)c1 (configuration not stated)
not listed: [17] | [19] | [20]
inactive: all other assays above

CCOP(=S)(OCC)SCSC(C)(C)C
not listed: [5] | [7] | [17]
inactive: all other assays above

CCOP(=S)(OCC)Oc1ccc([N+](=O)[O-])cc1
active: [12] 9.54 µM and 18.3 µM
not listed: [5] | [6] | [11]
inactive: all other assays above

CCn1cc[n+](C)c1
not listed: [5] | [7] | [9]
inactive: all other assays above

CCCCOC(=O)CCC(=O)OCCCC
not listed: [17] | [18] | [19]
inactive: all other assays above

C=CCN1C[C@H](C)N([C@H](c2ccc(C(=O)N(CC)CC)cc2)c2cccc(OC)c2)C[C@H]1C
active: [12] 2.59 µM
not listed: [17] | [19]
inactive: all other assays above

CCCCCCCCCBr
not listed: [19]
inactive: all other assays above

C=CC(Cl)CCl (configuration not stated)
not listed: [5] | [8] | [9] | [15] | [17]
inactive: all other assays above

CC(C)=CC1C(C(=O)OCN2C(=O)C3=C(CCCC3)C2=O)C1(C)C (configuration not stated)
active: [2] 48.6 µM and 26.6 µM
not listed: [6] | [8] | [12] | [14] | [19]
inactive: all other assays above

O=C1CC(=O)NC(=O)N1
not listed: [6] | [17] | [19]
inactive: all other assays above
